The results in this text go back to ChEMBL document CHEMBL3988442, “University of Dundee, Small-Polar-MMV Screening Library” (2021).

The experiment concerns Trypanosoma brucei. The experiment is described as follows: Trypanosoma brucei 72 hour study. It counts as functional, organism-based. On the set-up: scale not given: in the data most compounds retested in dose-response had high values.

The structures appear in SMILES notation. Hit rate of the full screen: of about 66,000 compounds, about 960 (1.5%) showed an effect of 50% or more. The list comes from a sample in which strong results are over-represented; it also holds similar structures and randomly drawn compounds.

Turning to `O=C1CC(c2cccc(Cl)c2)c2snc(C(=O)O)c2N1` (configuration not stated), under “30.3 µM, […]”, the “Percent Effect” value is -31.06%.

As to `CN1CCC(Oc2ccc(NC(=O)c3ccccc3Br)cc2)CC1`, the “Percent Effect” value (30 µM, 30.03 µM) is recorded as 65.56%.

With `COc1ccccc1C(=O)Nc1ccc(OC2CCN(C)CC2)cc1`, the “Percent Effect” value (30 µM, 30.03 µM) is -32.85%.

`Cc1ccccc1C(=O)Nc1ccc(OC2CCN(C)CC2)cc1`: where the note is “30 µM, 30.03 µM”, the “Percent Effect” value is recorded as -8.393%.

As for `Cl.O=C(NCC1CCCO1)c1cc(-c2ccncc2)c2cnccc2n1` (configuration not stated), the “Percent Effect” value (30.3 µM, […]) is -19.01%.

On to `CC1=Nc2c(c(=O)[nH]n2C(C)C)C(c2ccc3ncccc3c2)S1` (configuration not stated), for which, under “30 µM, 30.03 µM”, the “Percent Effect” value is on record as -30.02%.

For `CC(Cn1cccn1)NCc1nc(-c2ccc3c(c2)OCO3)no1` (configuration not stated), the “Percent Effect” value (30.3 µM, […]) is given as -4.603%.

Consider `CC(Cn1cccn1)NCc1nc(-c2cccc(Cl)c2)no1` (configuration not stated), for which, for the setting “30 µM, 30.03 µM”, the “Percent Effect” value came out at 53.11%.

Consider `CC(Cn1cccn1)NCc1nc(-c2cccnc2)no1` (configuration not stated), for which the “Percent Effect” value (30 µM, 30.03 µM) is on record as 5.913%.

As to `CCn1ccnc1C1CCCN(C(=O)c2sc(C)nc2C)C1` (configuration not stated), the “Percent Effect” value (30 µM, 30.03 µM) is listed as -29.7%.

On to `Cc1cc(C)nc(N2CCCC(c3nccn3CCCN(C)C)C2)c1` (configuration not stated), for which the “Percent Effect” value (30 µM, 30.03 µM) is recorded as -17.07%.

`Cc1nc(N)sc1C(=O)N1CCCC(c2nccn2CCCN(C)C)C1` (configuration not stated): the “Percent Effect” value (30 µM, 30.03 µM) is 50.48%.

Consider `N#CCc1cccc(C(=O)N2CCN(CC(O)c3ccccc3)CC2)c1` (configuration not stated), for which the “Percent Effect” value (30.3 µM, […]) was 6.868% and the “Percent Effect” value (10 mM, 10 mM as filed; unlikely as a test dose) was -3.185%.

As to `CCn1ccnc1CN1CCN(CC(O)c2ccccc2)CC1` (configuration not stated), the “Percent Effect” value (30 µM, 30.03 µM) is recorded as -18.29%.

Take `OC(CN1CCC(CNCc2ccccn2)CC1)c1ccccc1` (configuration not stated): the “Percent Effect” value is on record as -26.34% (10 µM) and 32.19% (30.3 µM, […]).

Turning to `Cc1ncccc1CNCC1CCN(CC(O)c2ccccc2)CC1` (configuration not stated), the “Percent Effect” value (30 µM, 30.03 µM) was 36.2%.

With `Cc1ccc(CNCC2CCN(CC(O)c3ccccc3)CC2)o1` (configuration not stated), the “Percent Effect” value runs as follows: (10 µM) 51.2%; (30.3 µM, […]) 70.09%.

For `CCn1ccnc1CNCC1CCN(CC(O)c2ccccc2)CC1` (configuration not stated), where the note is “30 µM, 30.03 µM”, the “Percent Effect” value was 95.36%.

Regarding `Cc1noc(C)c1CNCC1CCN(CC(O)c2ccccc2)CC1` (configuration not stated), where the note is “30 µM, 30.03 µM”, the “Percent Effect” value is 39.8%.

Consider `CN(C)CCOC[C@H]1CC[C@H]2[C@H](CCN2C(=O)c2ccoc2)O1.O=C(O)C(F)(F)F`, for which the “Percent Effect” value (30 µM, 30.03 µM) is on record as 21.89%.

Take `Cc1cnn(CC2CCCN2C(=O)c2cn(C)c3ccccc23)c1` (configuration not stated): the “Percent Effect” value (10 µM) is recorded as -33.63%.

On to `Cc1ccc(-c2cc(CNc3ncnc4c3CCNCC4)no2)cc1`, for which, for the setting “30 µM, 30.03 µM”, the “Percent Effect” value is reported as 31.3%.

In the case of `CSc1ccc(CN(C)Cc2noc(C(C)(C)C)n2)cc1`, for the setting “30 µM, 30.03 µM”, the “Percent Effect” value is -12.59%.

For `Cc1ccc2c(n1)N(CCn1cccn1)CCN(CC1CC1)C2.O=C(O)C(F)(F)F.O=C(O)C(F)(F)F`, under “30.3 µM, […]”, the “Percent Effect” value is given as -30.39%.

As to `CS(=O)(=O)N1CCC(CNC(=O)C2CCCC2)CC1`, for the setting “30 µM, 30.03 µM”, the “Percent Effect” value is on record as -35.01%.

Take `COCCN1CCCC2(CCN(c3cc(C)c(C#N)c(C)n3)C2)C1=O` (configuration not stated): for the setting “30 µM, 30.03 µM”, the “Percent Effect” value worked out at 50.02%.

Regarding `Cc1cc(C)c(C#N)c(N2CCC3(CCCN(CCO)C3=O)C2)n1` (configuration not stated), the “Percent Effect” value (30 µM, 30.03 µM) is given as -17.57%.

Take `Cc1cc(N2CCC3(CCCN(CCO)C3=O)C2)nc(C)c1C#N` (configuration not stated): the “Percent Effect” value (30 µM, 30.03 µM) is reported as -51.69%.

Consider `Cn1cccc1C(=O)N1CCC2(CCN(C(=O)c3cccnc3)C2)CC1.O=C(O)C(F)(F)F`, for which the “Percent Effect” value (30.3 µM, […]) is reported as -55.95%.

With `CC1c2ncc(CNC(=O)C3CC3)n2CCN1Cc1ccncc1.O=C(O)C(F)(F)F.O=C(O)C(F)(F)F` (configuration not stated), the “Percent Effect” value (30.3 µM, […]) is -14.67%.

Turning to `C[C@@H]1C(=O)NC[C@H]2CN(CCc3ccccc3)C[C@H]21.O=C(O)C(F)(F)F`, where the note is “30.3 µM, […]”, the “Percent Effect” value is given as -1.404%.

For the molecule `CCc1nc(CN(C)C2CCN(CCc3ccccn3)C2)no1` (configuration not stated), the “Percent Effect” value (30 µM, 30.03 µM) is 3.156%.

For `CCc1nc(CN(C(C)=O)C2CCN(CCc3ccccn3)C2)no1` (configuration not stated), the “Percent Effect” value (10 µM) is 65.29%.

Regarding `CCc1nc(CN(C(C)=O)C2CCN(CCc3ccccc3)C2)no1` (configuration not stated), the “Percent Effect” value (10 µM) is on record as -54.25%.

Regarding `Cc1ccc(CN2C[C@@H]3[C@@H](C(=O)NCC4CC4)CCS(=O)(=O)[C@@H]3C2)cc1.O=C(O)C(F)(F)F`, the “Percent Effect” value (30.3 µM, […]) is listed as -76.84%.

As for `O=C1C[C@H]2CC[C@@H](CN1)N2C(=O)Cc1ccsc1`, the “Percent Effect” value (30.3 µM, […]) is -6.652%.

In the case of `CN(C)C(=O)COCc1cncc2c1CCN(Cc1ccccn1)C2.O=C(O)C(F)(F)F.O=C(O)C(F)(F)F`, under “30.3 µM, […]”, the “Percent Effect” value is recorded as -50.95%.

Take `O=C(NC1CC1)[C@@H]1CCO[C@@H]2CCN(CCc3ccccc3)C[C@@H]21.O=C(O)C(F)(F)F`: for the setting “30.3 µM, […]”, the “Percent Effect” value was -14.39%.

As for `CC(C)n1c2ccccc2c2c1cc(C(=O)N(C)C)n2C`, for the setting “30.3 µM, […]”, the “Percent Effect” value is given as -58.05%.

Take `CC(CNC(=O)c1ccc(C#N)cc1)N1CCc2ccccc21` (configuration not stated): the “Percent Effect” value (30.3 µM, […]) amounted to 1.685%.

For the molecule `CC(CNC(=O)Nc1ccc(C#N)cc1)N1CCc2ccccc21` (configuration not stated), the “Percent Effect” value (30.3 µM, […]) turned out to be 100.3%.

Take `COc1ccc(NC(=O)NCC(C)N2CCc3ccccc32)cc1` (configuration not stated): where the note is “30.3 µM, […]”, the “Percent Effect” value is listed as -7.739%.

Take `CC(=O)Nc1c(C)noc1/C=C\c1ccc(S(=O)(=O)NC2CC2)cc1`: for the setting “30.3 µM, […]”, the “Percent Effect” value was -2.674%.

Turning to `COCC(=O)N1CCCCC1c1ccnc(Nc2ncc(C)s2)n1` (configuration not stated), under “30.3 µM, […]”, the “Percent Effect” value came to 16.03%.

Regarding `COCC(=O)N1CCCC1c1cccc(Nc2ncc(C)s2)n1` (configuration not stated), the “Percent Effect” value (30.3 µM, […]) is reported as 85.92%.

In the case of `Cc1ccccc1CN1CCCC1c1cccc(Nc2nccs2)n1` (configuration not stated), the “Percent Effect” value (30.3 µM, […]) stood at 5.594%.

Consider `CS(=O)(=O)N1CCCC1c1cccc(Nc2nccs2)n1` (configuration not stated), for which the “Percent Effect” value (30.3 µM, […]) is on record as 92.1%.

As for `Cc1cnc(Nc2cccc(C3CCCN3C(=O)CO)n2)s1` (configuration not stated), the “Percent Effect” value (30.3 µM, […]) is on record as 28.67%.

With `c1ccc(CCN2CCCC2c2cccc(Nc3nccs3)n2)cc1` (configuration not stated), the “Percent Effect” value (30.3 µM, […]) worked out at 29.28%.
